Source: PubChem BioAssay (NCATS)
Inconclusive results are not listed. Calls of active or inactive are those of the source. Calls come from the whole dose curve; as a rule, active = well fitted cell-killing curve with a large enough effect; inconclusive = small, poorly fitted or top-dose-only effect, or effect the other way; inactive = flat fitted curve, though single readings scatter.

Experiments:
Assay in all cases: Primary qHTS to identify gynecologic anti-cancer compounds using libraries of approved drugs and bioactive compounds (AID 1345084); note: nearly all actives have a fitted effect of over 55% in size
[1] = system: CASKI; conditions: Gynecologic cancer cell panel viability, ATPlite luminescence, 48 h; series mostly up to 57.5 µM
How it was run: (§1)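 48 h compound exposure at 37 C, 5% CO2; five-point qHTS. ATPlite luminescence readout of cell ATP.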

[2] = system: Es-2; conditions: Gynecologic cancer cell panel viability, ATPlite luminescence, 48 h; series mostly up to 57.5 µM
How it was run: as §1

[3] = system: HeLa; conditions: Gynecologic cancer cell panel viability, ATPlite luminescence, 48 h; series mostly up to 57.5 µM
How it was run: as §1

[4] = system: Hek293T; conditions: Gynecologic cancer cell panel viability, ATPlite luminescence, 48 h, control line for the selectivity index; series mostly up to 57.5 µM
How it was run: as §1

[5] = system: JEG-3; conditions: Gynecologic cancer cell panel viability, ATPlite luminescence, 48 h; series mostly up to 57.5 µM
How it was run: as §1

[6] = system: OV90; conditions: Gynecologic cancer cell panel viability, ATPlite luminescence, 48 h; series mostly up to 57.5 µM
How it was run: as §1

[7] = system: PA-1; conditions: Gynecologic cancer cell panel viability, ATPlite luminescence, 48 h; series mostly up to 57.5 µM
How it was run: as §1

[8] = system: SKOV3; conditions: Gynecologic cancer cell panel viability, ATPlite luminescence, 48 h; series mostly up to 57.5 µM
How it was run: as §1

[9] = system: Tov-21-G; conditions: Gynecologic cancer cell panel viability, ATPlite luminescence, 48 h; series mostly up to 57.5 µM
How it was run: as §1

[10] = system: Tov112D; conditions: Gynecologic cancer cell panel viability, ATPlite luminescence, 48 h; series mostly up to 57.5 µM
How it was run: as §1

Measured: Potency

O=C(O)c1cn(C2CC2)c2cc(Cl)c(F)cc2c1=O
inactive: [1] | [2] | [3] | [4] | [5] | [6] | [7] | [8] | [9] | [10]

CCCCCCCC(=O)[O-].CCCCCCCC(=O)[O-].[Zn+2]
inactive: [1] | [2] | [3] | [4] | [5] | [6] | [7] | [8] | [9] | [10]

CC(COc1ccccc1)NN (configuration not stated)
inactive: [1] | [2] | [3] | [4] | [5] | [6] | [7] | [8] | [9] | [10]

Cc1cc(CCCOc2c(C)cc(-c3noc(C(F)(F)F)n3)cc2C)on1
inactive: [1] | [2] | [3] | [4] | [5] | [6] | [7] | [8] | [9] | [10]

CC(=O)OCC(=O)[C@@]1(O)CCC2C3CCC4=CC(=O)CC[C@]4(C)C3[C@@H](O)C[C@@]21C (some centres not stated)
inactive: [1] | [2] | [3] | [4] | [5] | [6] | [7] | [8] | [9] | [10]

Cc1oc(-c2ccccc2)nc1CCC(=O)c1ccc(CC2SC(=O)NC2=O)cc1 (configuration not stated)
inactive: [1] | [2] | [3] | [4] | [5] | [6] | [7] | [8] | [9] | [10]

CCOC(=O)C(=O)c1csc(NC=O)n1
inactive: [1] | [2] | [3] | [4] | [5] | [6] | [7] | [8] | [9] | [10]

Nc1ncnc2c1ncn2Cc1c(F)cccc1Cl
inactive: [1] | [2] | [3] | [4] | [5] | [6] | [7] | [8] | [9] | [10]

CO/N=C(/C(=O)N[C@@H]1C(=O)N2C(C(=O)[O-])=C(C[n+]3ccn4ncccc43)CS[C@H]12)c1nsc(N)n1
inactive: [1] | [2] | [3] | [4] | [5] | [6] | [7] | [8] | [9] | [10]

NS(=O)(=O)c1cc2c(cc1Cl)CN(C1CCCCC1)C2=O
inactive: [1] | [2] | [3] | [4] | [5] | [6] | [7] | [8] | [9] | [10]

O=C1CC2(CCCC2)CC(=O)N1
inactive: [1] | [2] | [3] | [4] | [5] | [6] | [7] | [8] | [9] | [10]

CCOC(=O)c1ccc(NC(=O)CN2CCCCC2)cc1
inactive: [1] | [2] | [3] | [4] | [5] | [6] | [7] | [9] | [10]

C/C=C(/C(=C/C)c1ccc(OC(C)=O)cc1)c1ccc(OC(C)=O)cc1
inactive: [1] | [2] | [3] | [4] | [5] | [6] | [7] | [8] | [9] | [10]

CCCCCN(CCCOC)C(=O)C(CCC(=O)O)NC(=O)c1ccc(Cl)c(Cl)c1 (configuration not stated)
inactive: [1] | [2] | [3] | [4] | [5] | [6] | [7] | [8] | [9] | [10]

CC(=O)Nc1ccc(S(=O)(=O)Nc2cc(C)on2)cc1
inactive: [1] | [2] | [3] | [4] | [5] | [6] | [7] | [9] | [10]

CCCC(CCC)(C(=O)OCC)C(=O)OCC
inactive: [1] | [2] | [3] | [4] | [5] | [6] | [7] | [8] | [9] | [10]

CC1(C)O[C@@H]2C[C@H]3[C@@H]4CCC5=CC(=O)C=C[C@]5(C)[C@@]4(F)[C@@H](O)C[C@]3(C)[C@]2(C(=O)CO)O1
inactive: [1] | [2] | [3] | [4] | [5] | [6] | [7] | [8] | [9] | [10]

CCN(CC)CC(=O)OCC(=O)[C@@]1(O)CC[C@H]2[C@@H]3CCC4=CC(=O)CC[C@]4(C)[C@H]3[C@@H](O)C[C@@]21C
inactive: [1] | [2] | [3] | [4] | [5] | [6] | [7] | [8] | [9] | [10]

Brc1ccc([C@H]2CN3CCSC3=N2)cc1
inactive: [1] | [2] | [3] | [4] | [5] | [6] | [7] | [8] | [9] | [10]

Cc1cnc(NS(=O)(=O)c2ccc(N)cc2)nc1
inactive: [1] | [2] | [3] | [4] | [5] | [6] | [7] | [8] | [9] | [10]

CC(C)C(=O)Nc1cccc(C2CN3CCSC3=N2)c1 (configuration not stated)
inactive: [1] | [2] | [3] | [4] | [5] | [6] | [7] | [8] | [9] | [10]

CN1CCC(=C2c3ccccc3CCc3cccnc32)CC1
inactive: [1] | [2] | [3] | [4] | [5] | [6] | [7] | [8] | [10]

[O-][n+]1cccc(/C(Cl)=N/OC[C@@H](O)CN2CCCCC2)c1
inactive: [1] | [2] | [3] | [4] | [5] | [6] | [7] | [8] | [9] | [10]

COc1cc(OC)nc(O[C@H](C(=O)O)C(OC)(c2ccccc2)c2ccccc2)n1
inactive: [1] | [2] | [3] | [4] | [5] | [6] | [7] | [8] | [9] | [10]

Nc1nnnn1-c1ccccc1
inactive: [1] | [2] | [3] | [4] | [5] | [6] | [7] | [8] | [9] | [10]

O=C(COCCOCCOCC(=O)Nc1c(I)cc(I)c(C(=O)O)c1I)Nc1c(I)cc(I)c(C(=O)O)c1I
inactive: [1] | [2] | [3] | [4] | [5] | [6] | [7] | [8] | [9] | [10]

CCOC(=O)Oc1ccc(CCNC(=O)[C@H](CCSC)NC(C)=O)cc1OC(=O)OCC
inactive: [1] | [2] | [3] | [4] | [5] | [6] | [7] | [8] | [9] | [10]

COc1cc(C=O)ccc1O
inactive: [1] | [2] | [3] | [4] | [5] | [6] | [7] | [8] | [9] | [10]

CCCc1c2oc(C(=O)O)cc(=O)c2cc2c(=O)cc(C(=O)O)n(CC)c12
inactive: [1] | [2] | [3] | [4] | [5] | [6] | [7] | [9] | [10]

Cc1ncc([N+](=O)[O-])n1C
inactive: [1] | [2] | [3] | [4] | [5] | [6] | [7] | [9] | [10]

O=C(Oc1ccccc1)c1ccccc1O
inactive: [1] | [2] | [3] | [4] | [5] | [6] | [7] | [8] | [9] | [10]

O=C1[C@@H]2[C@H]3CC[C@H](C3)[C@@H]2C(=O)N1CCCCN1CCN(c2ncccn2)CC1
inactive: [1] | [2] | [3] | [4] | [5] | [6] | [7] | [8] | [9] | [10]

NS(=O)(=O)c1ccc(N2CCCCS2(=O)=O)cc1
inactive: [1] | [2] | [3] | [4] | [5] | [6] | [7] | [8] | [9] | [10]

Nc1cc(C(F)(F)F)ccc1S
inactive: [1] | [2] | [3] | [4] | [5] | [6] | [7] | [8] | [9] | [10]

COc1ccccc1N1CCN(CCN2C(=O)CC3(CCCC3)CC2=O)CC1
inactive: [1] | [2] | [3] | [4] | [5] | [6] | [7] | [8] | [9] | [10]

COC(=O)/C=C(/C)N
inactive: [1] | [2] | [3] | [4] | [5] | [6] | [7] | [8] | [9] | [10]

Cn1c(=O)c2c(ncn2CC(=O)O)n(C)c1=O
inactive: [1] | [2] | [3] | [4] | [5] | [6] | [7] | [9] | [10]

CCOC(=O)O[C@]1(C(=O)OCCl)CC[C@H]2[C@@H]3CCC4=CC(=O)C=C[C@]4(C)[C@H]3[C@@H](O)C[C@@]21C
inactive: [1] | [2] | [3] | [4] | [5] | [6] | [7] | [9] | [10]

CC(C(=O)O)c1ccc(/C=C2\CCCCC2=O)cc1 (configuration not stated)
inactive: [1] | [2] | [3] | [4] | [5] | [6] | [7] | [9] | [10]

CCCCCOc1ccc(C2SC(=O)NC2=O)cc1OCC (configuration not stated)
inactive: [1] | [2] | [3] | [4] | [5] | [6] | [7] | [9] | [10]

CCCC(=O)OCOC(=O)C1=C(C)NC(C)=C(C(=O)OC)C1c1cccc(Cl)c1Cl (configuration not stated)
inactive: [1] | [2] | [3] | [4] | [5] | [6] | [7] | [9] | [10]

Cc1nc([N+](=O)[O-])cn1-c1ccc([N+](=O)[O-])cc1
inactive: [1] | [2] | [3] | [4] | [5] | [6] | [7] | [9] | [10]

CCCCC(O)/C=C(C)/C=C/C=C/C(=O)N1CCCC1=O (configuration not stated)
inactive: [1] | [2] | [3] | [4] | [5] | [6] | [7] | [9] | [10]

N#CSCC(=O)O
inactive: [1] | [2] | [3] | [4] | [5] | [6] | [7] | [9] | [10]
